From PubChem BioAssay
A selection: hits, their analogues and other compounds. The true share with any hit is near 2.4%.
SENP6 inh: inhibitors of human SENP6 protease; 330,000 tested, 1.8% active; Recombinant SENP6 catalytic domain, aminoluciferin luminescence; inhibition, % at 10 µM; Q9GZR1;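 active means inhibition above about 50% at the single tested dose, limit read from the data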;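 further: plate controls were DMSO wells with enzyme for no effect and DMSO wells lacking enzyme for full effect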
Target sequence (Q9GZR1 628-1112 limits assumed): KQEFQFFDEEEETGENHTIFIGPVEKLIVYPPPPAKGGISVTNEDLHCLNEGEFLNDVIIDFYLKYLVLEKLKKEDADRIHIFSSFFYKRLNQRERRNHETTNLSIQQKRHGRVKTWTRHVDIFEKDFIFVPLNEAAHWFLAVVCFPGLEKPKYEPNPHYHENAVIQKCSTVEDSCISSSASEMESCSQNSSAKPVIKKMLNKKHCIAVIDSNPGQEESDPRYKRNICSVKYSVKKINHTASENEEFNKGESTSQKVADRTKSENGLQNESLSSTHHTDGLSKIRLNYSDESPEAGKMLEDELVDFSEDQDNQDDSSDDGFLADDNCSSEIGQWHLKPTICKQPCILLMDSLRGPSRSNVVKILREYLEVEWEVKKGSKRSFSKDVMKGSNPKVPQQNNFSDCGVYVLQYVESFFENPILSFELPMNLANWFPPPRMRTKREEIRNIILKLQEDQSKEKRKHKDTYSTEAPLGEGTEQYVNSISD
SENP7 block: blocks the human protease SENP7 | Q9BQF6 | recombinant SENP7, Z-RLRGG-aminoluciferin luminescence, 40 min | inhibition, % at 5 µM | 330,000 tested, 1.5% active | AID 434973;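 active means inhibition above about 50% at the single test dose, limit read from the data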;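 further: plate controls were DMSO with enzyme for no effect and no enzyme buffer wells for full effect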
SENP8 block-1: SENP8 (human) protease inhibition; recombinant SENP8, Nedd8 substrate fluorescence; inhibition, % at 20 µM; AID 602440; 360,000 tested, 0.64% active; in the data active means inhibition mostly above about 40%, no sharp cut-off; inactive means mostly below about 27%
Target sequence (Q96LD8 whole entry, looked up): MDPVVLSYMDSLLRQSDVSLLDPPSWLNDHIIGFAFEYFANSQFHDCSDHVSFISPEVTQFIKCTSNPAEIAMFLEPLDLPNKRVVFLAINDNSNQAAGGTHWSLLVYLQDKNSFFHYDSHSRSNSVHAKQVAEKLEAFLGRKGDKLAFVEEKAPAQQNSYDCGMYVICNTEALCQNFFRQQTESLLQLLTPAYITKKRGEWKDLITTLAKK
Platelet DG rel: platelet dense granule release activity | AID 1663 | human platelet-rich plasma, SFLLRN dense granule ATP release, luminescence | inhibition, %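 (compounds screened at 7.5 µM in platelet-rich plasma)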 | 300,000 tested, 0.22% active;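 active means mean replicate score, as percent of positive control, at or above 50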
SENP8 block-2: blocks the human protease SENP8 | Q96LD8 | purified SENP8, Z-RLRGG-aminoluciferin cleavage, luminescence | inhibition, % at 10 µM | 330,000 tested, 1.2% active | AID 2540; in the data active means inhibition above about 50%
SENP8 confirm: human SENP8 inhibition, confirmed | inhibition, % at 12.5 µM | Recombinant SENP8, Z-RLRGG-aminoluciferin luminescence, 60 min | 6,200 tested, 40% active | shares compounds with SENP7 block | AID 488912;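 active means mean inhibition across replicates above about 50%, limit read from the data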
SENP6 conf: human SENP6 inhibition, confirmed; shares compounds with SENP7 block; recombinant SENP6, Z-RLRGG-aminoluciferin luminescence; inhibition, % at 12.5 µM; 6,200 tested, 58% active; AID 488915
SENP7 confirm: confirmation of human SENP7 protease inhibitors; recombinant SENP7, Z-RLRGG-aminoluciferin luminescence, 40 min; inhibition, % at 12.5 µM; 6,200 tested, 69% active; shares compounds with SENP7 block
Casp3 select: selectivity test for SENP inhibitors: human caspase-3 inhibition; shares compounds with SENP7 block; purified caspase-3, Z-DEVD-aminoluciferin luminescence, 60 min; inhibition, % at 12.5 µM; 6,200 tested, 60% active; AID 488918;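 active means mean inhibition above about 50%, limit read from the data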;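 further: plate controls were enzyme with DMSO for no effect and wells without caspase-3 for full effect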
SENP luc ctr: luminescence interference (SENP counter-screen); shares compounds with SENP7 block; Pre-incubated SENP8/Z-RLRGG-aminoluciferin, luciferase luminescence interference; inhibition, % at 12.5 µM; 6,200 tested, 39% active; AID 488919;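 active means mean inhibition above about 50% when retested at one dose, limit read from the data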;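 further: plate controls were DMSO wells with completed reaction for no effect and substrate without enzyme for full effect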
* hit, by the source's call; u = inconclusive; x = not tested or not shown.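 How the source made its calls, unless noted: active means mean inhibition above about 50% in the one-dose retest (limit read from the data); inactive means the rest.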

SMILES	SENP6 inh	SENP7 block	SENP8 block-1	Platelet DG rel	SENP8 block-2	SENP8 confirm	SENP6 conf	SENP7 confirm	Casp3 select	SENP luc ctr
O=c1/c(=C\c2ccc3c(c2)OCO3)sc2n1CCCN=2	78.2*	69.2*	-45.2	14.3	55.4*	0.6	28.5	60.6*	45.9	45.7
COc1ccc(C(=O)Nc2ccc3ccccc3c2)cc1	87.9*	96.2*	6.2	38.8	85.7*	4.7	83.9*	99.5*	80.4*	31.6
Cc1ccc(NC(=O)/C(Cl)=C/c2ccccc2)cc1C	86.2*	80.7*	13.8	0.0	67.0*	2.0	80.5*	95.5*	53.7*	37.4
Cc1ccc(NC(=O)CCc2c(C)nn(-c3ccc(N4CCCCC4)nn3)c2C)cc1F	55.9*	30.7	-42.1	5.2	38.2	60.8*	53.2*	76.7*	38.1	9.7
Cc1ccc(-c2c(C#N)c(N)n(-c3ccc(C)cc3)c(=O)c2C#N)cc1	-14.3	-5.4	-77.1	u	-6.6	x	x	x	x	x
Cc1[nH]c(C)c(S(=O)(=O)N2CCN(c3ccccc3)CC2)c1C(=O)N1CCCCC1	3.6	-4.8	14.2	5.0	-0.8	x	x	x	x	x
COc1ccc(-c2nc(C3CCCCC3)no2)cc1OC	0.9	1.3	26.8	-1.8	-23.2	x	x	x	x	x
CCOC(=O)C1=C(COC(=O)COc2ccc(OCC)cc2)NC(=O)NC1C (centres undefined)	-9.7	9.9	7.7	-6.3	-12.9	x	x	x	x	x
Nc1nc(N)nc(-c2ccc(Cl)c(Cl)c2)n1	56.5*	59.5*	-456.5	x	42.5	41.1	37.9	77.6*	48.8	61.9*
CC1CCC(NC(=O)c2cccn2C)CC1 (centres undefined)	x	x	16.3	x	x	x	x	x	x	x
O=C(Cn1c(=O)n(Cc2ccccc2)c(=O)c2cc(Cl)ccc21)NCC1CCCO1 (centres undefined)	-6.7	-8.7	-2.3	2.1	-10.2	x	x	x	x	x
NN(CCO)C(=S)Nc1ccc(Cl)cc1	5.6	3.0	20.3	0.2	-4.2	x	x	x	x	x
c1ccc(-c2nc(-c3ccc(-c4ccon4)s3)no2)cc1	55.0*	80.0*	-69.5	0.9	39.7	25.1	25.8	20.2	18.8	18.2
O=C(COC(=O)Cc1ccccc1F)NNC(=O)c1ccc([N+](=O)[O-])cc1	-15.7	-4.3	7.2	-1.1	15.1	x	x	x	x	x
Cc1cccc2c1OCC/C2=N\NC(=O)COc1ccccc1Cl	-40.9	72.6*	-215.7	2.0	-33.4	8.5	6.5	3.4	-3.3	-8.3
O=C(Nc1cccc(Cl)c1)Nc1ccccc1C(=O)NCc1ccco1	72.6*	76.0*	-403.5	22.3	67.9*	14.1	46.8	95.6*	42.6	46.3
O=C(c1ccc(S(=O)(=O)N2CCCC2)cc1)N(c1ccc(F)cc1)C1C=CS(=O)(=O)C1 (centres undefined)	0.0	-6.4	3.1	4.7	11.7	x	x	x	x	x
Nc1ccc2nn(-c3cccc4ccccc34)nc2c1	78.5*	77.2*	-490.0	-4.9	84.7*	-3.1	26.7	16.3	5.6	6.7
CC(C)c1ccc(NC(=O)c2cc(Br)ccc2Br)cc1	-15.8	-6.0	-47.6	-28.0	-13.6	x	x	x	x	x
CN=c1scc(-c2ccc(F)cc2)n1/N=C/c1ccc(O)c(O)c1	61.8*	11.7	-31.0	x	46.4	74.7*	71.8*	85.8*	39.1	60.2*
O=C(CNc1cccc2ccccc12)N/N=C/C(Br)=C/c1ccccc1	80.0*	39.1	-47.6	-3.5	55.5*	10.0	13.5	12.2	4.9	4.6
O=C(c1ccc2c(c1)OCCCO2)c1cccs1	53.8*	49.6	10.0	10.7	29.9	51.5*	49.6	82.2*	66.4*	63.3*
O=C(COc1ccc2c3c(c(=O)oc2c1)CCC3)Nc1ccccn1	0.6	89.4*	-242.3	8.0	38.2	31.1	28.3	13.5	66.3*	19.3
CC(Nc1ncnc2sccc12)c1ccccc1 (centres undefined)	-18.6	5.3	-15.1	8.6	-2.0	x	x	x	x	x
Cc1onc(-c2ccccc2Cl)c1C(=O)Nc1nc2ccc(S(C)(=O)=O)cc2s1	-8.1	-12.1	-338.6	5.6	-0.8	x	x	x	x	x
SMILES	SENP6 inh	SENP7 block	SENP8 block-1	Platelet DG rel	SENP8 block-2	SENP8 confirm	SENP6 conf	SENP7 confirm	Casp3 select	SENP luc ctr
CCOc1nc(N2CCOCC2)nc(C)c1[N+](=O)[O-]	-11.0	3.9	20.2	8.0	6.6	x	x	x	x	x
Cc1c(C(=O)Nc2ccc(Nc3ccccc3)cc2)cccc1[N+](=O)[O-]	7.7	0.0	20.2	-8.9	0.0	x	x	x	x	x
CCCN1C(=O)c2ccc(C(=O)Nc3ccccc3C(=O)O)cc2C1=O	88.6*	15.6	17.6	0.7	79.5*	85.6*	85.1*	96.9*	43.6	89.4*
O=C(Nc1nccs1)c1ccc2ccccc2n1	68.9*	69.8*	-0.4	-1.9	53.2*	64.5*	64.1*	90.3*	80.1*	62.9*
CCCCCc1cccnc1	7.6	0.3	23.7	-14.7	0.4	x	x	x	x	x
Cc1ccc(C(C)NC(=O)Cc2cccs2)cc1C (centres undefined)	10.0	-6.1	1.7	35.8	3.7	x	x	x	x	x
Cc1nn(Cc2ccccc2)c(C)c1C(=O)N1CCN(CC(=O)Nc2ccc(F)cc2)CC1	-3.0	53.2*	13.2	x	-0.2	-12.1	-6.2	-5.8	-1.8	-7.4
O=C(O)c1cccc(N/N=C/c2ccc(F)c(F)c2)c1	100.7*	2.2	-19.4	2.9	94.4*	98.6*	99.3*	102.4*	86.4*	98.1*
COc1cccc(C(N)=O)c1	-22.3	-21.9	7.0	-1.0	-18.4	x	x	x	x	x
O=c1c(C=NCc2cccnc2)c(C(F)(F)F)[nH]n1-c1nc2ccccc2s1	97.2*	98.9*	4.2	2.6	97.2*	99.8*	100.8*	103.2*	99.1*	99.0*
O=C(O)CCc1ccc(-c2ccc(Cl)cc2)o1	72.6*	32.3	15.1	-3.2	47.2	67.6*	61.1*	88.3*	65.8*	80.9*
CCOc1cc(/C=C2\C(=O)N(c3nc(-c4ccc(Br)cc4)cs3)N=C2c2ccccc2)ccc1O	50.6*	-1.5	27.3	8.0	5.5	9.8	6.7	-2.6	-1.8	-0.9
O=C(NNC(=O)c1cc2ccccc2cc1O)c1cccs1	92.8*	86.8*	-17.2	7.8	94.6*	97.0*	97.5*	102.3*	97.1*	91.2*
C[C@@H]1CN([C@H](C)CO)C(=O)CCCn2nncc2CO[C@@H]1CN(C)S(=O)(=O)c1ccccc1	x	x	-0.4	x	x	x	x	x	x	x
COc1ccc(C(=O)NCC(=O)OCc2csc(-c3ccccc3)n2)cc1	-12.0	-0.7	8.6	11.5	-10.0	x	x	x	x	x
